High-throughput results (PubChem BioAssay)
An excerpt weighted towards active compounds, which were near 2.6% of everything screened.
Cruzain noTriton = blocks cruzain activity in detergent-free assay; P25779; purified cruzain, Z-FR-AMC fluorescence, no detergent; Potency, µM, for the others: max response, negative = inhibition, most hits filed as inhibitors; 2.3% of 200,000 active; AID 1476;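 also: plate controls were enzyme without inhibitor for no effect and buffer without enzyme for full effect; nearly all actives have a fitted effect of over 40% in size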
Target sequence (P25779 123-467 limits assumed): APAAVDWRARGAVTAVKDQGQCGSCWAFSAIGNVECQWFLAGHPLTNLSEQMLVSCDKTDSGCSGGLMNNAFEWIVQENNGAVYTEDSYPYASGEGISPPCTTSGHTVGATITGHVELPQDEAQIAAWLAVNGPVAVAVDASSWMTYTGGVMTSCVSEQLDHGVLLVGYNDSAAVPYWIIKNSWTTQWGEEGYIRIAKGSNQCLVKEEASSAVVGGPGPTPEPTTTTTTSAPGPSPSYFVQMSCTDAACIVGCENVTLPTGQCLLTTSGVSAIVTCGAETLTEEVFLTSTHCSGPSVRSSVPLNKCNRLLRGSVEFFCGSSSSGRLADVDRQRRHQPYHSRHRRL
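Detergent-free condition (0.00005% Triton X-100) in acetate buffer pH 5.5 with DTT. 1.5 nM enzyme and compound were pre-mixed 15 min, then 2 uM Z-FR-AMC substrate added; reaction progress from fluorescence change between first and third reads (60 s).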
Cruzain inh Det = inhibitors of Trypanosoma cruzi cruzain with detergent | P25779 | purified cruzain, Z-FR-AMC fluorescence, 0.01% Triton | Potency, µM, inactives show max response, negative = inhibition, usual class: inhibitors | 0.43% of 200,000 active | AID 1478;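 also: plate controls were neutral wells for no effect and buffer without enzyme for full effect; nearly all actives have a fitted effect of over 40% in size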
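Cysteine protease activity tested under reducing, mildly acidic conditions (100 mM sodium acetate pH 5.5, 5 mM DTT) plus 0.01% Triton X-100. Cruzain 1.5 nM; substrate Z-FR-AMC 2 uM; 15 min compound preincubation at room temperature.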
Numbers without * were called inactive; u = inconclusive. Calls follow the shape of the dose curve; as a rule, active = well fitted curve in the direction sought with a large enough effect; inconclusive = small, poorly fitted or top-dose-only effect, or another doubt; inactive = no such curve, though single readings can be large; an effect the other way counts as inactive or inconclusive. Potency is read from the fitted curve at half-maximal effect.

SMILES	Cruzain noTriton	Cruzain inh Det
CCn1c(CNC(=O)Cc2ccc(OC)cc2)nnc1SCC(=O)Nc1nccs1	-7%	5%
Cc1nc(N)sc1-c1csc(N(C)c2ccc(O)cc2)n1	5µM*	13µM*
CCOCCCN(Cc1ccco1)C(=O)c1cc2c(s1)-c1c(C)cccc1OC2	u	-26%
Cc1cc(C(=O)N/N=C/c2cccc([N+](=O)[O-])c2)c(C)n1-c1ccccc1	-25%	-5%
Cc1ccc(NC(=O)CSc2nnnn2-c2ccc3c(c2)OCO3)cc1C	25µM*	4%
O=C(Cn1c(=O)c2ccccc2n(CC(=O)Nc2ccc(Cl)cc2)c1=O)NCCc1ccccc1	13µM*	0%
Cc1cc(NC(=O)CSc2nc3ccccc3s2)no1	32µM*	1%
CCCCc1c(O)nc(SCC(=O)Nc2ccc3c(c2)CCC3)[nH]c1=O	20µM*	-17%
CCOC(=O)c1csc(NC(=O)c2ccc(S(=O)(=O)N(C)C)cc2)n1	4%	4%
COc1ccc(Cl)cc1Nc1ccc2cc(S(=O)(=O)N3CCCCC3)ccc2n1	25µM*	-1%
CCOc1cc(/C=N/NC(N)=O)cc(Br)c1OCC(=O)Nc1cccc2ccccc12	6.3µM*	-3%
Cc1cccc(C)c1NC(=O)CCS(=O)(=O)c1ccc2c(c1)CC(C)N2C(=O)C1CC1 (stereo not drawn)	5%	-2%
CCOc1ccc(C2C(C#N)=C(N)N3C(=C2C#N)Sc2ccccc23)cc1 (stereo not drawn)	u	-10%
CCOC(=O)N1CCc2c(sc(NCc3sccc3C)c2C(=O)Nc2ccccc2OCC)C1	u	-6%
CC(Sc1nc2c([nH]c3ccccc32)c(=O)n1-c1ccccc1)c1ccccc1 (stereo not drawn)	7.9µM*	-2%
COc1ccc(OC)c(NC(=O)C2=C(C)C(=O)OC23CCN(C(C)C)CC3)c1	-14%	-1%
Cc1ccc(N2CCN(S(=O)(=O)c3ccc4oc(=O)c5ncn(C)c5c4c3)CC2)c(C)c1	-9%	-1%
CC(=O)c1ccc(N2CCN(C(=O)C3CCN(S(=O)(=O)c4cccc5nonc45)CC3)CC2)cc1	28%	-2%
COc1ccc(C(=O)Nc2ccccc2)cc1[N+](=O)[O-]	-3%	-5%
CCS(=O)(=O)N1CCC(n2c(C(F)(F)F)nc3cccnc32)CC1	-12%	1%
CC(=O)NC(=S)Nc1ccc(NC(=O)c2cccs2)cc1	-10%	1%
CC(C)CCNC(=O)CSc1nc2ccccc2nc1Cc1ccccc1	4%	-1%
Cc1ccc(Cc2nnc3n(-c4ccccc4)nc(C(=O)c4ccccc4)n3c2=O)cc1	25µM*	-4%
CCN(CC)CCCC(C)n1c(-c2ccccc2)nc2c(NCc3ccccc3)nc(C)nc21 (stereo not drawn)	3%	-1%
Cn1c(=O)c(-c2cc(F)cc(F)c2)nc2cnc(N3CCOCC3)nc21	9%	3%
SMILES	Cruzain noTriton	Cruzain inh Det
Cc1ccc(-c2nnn(CC(=O)N3CCN(c4nc5ccccc5s4)CC3)n2)cc1	10µM*	12%
O=C(Nc1nnc(-c2ccccc2SCc2ccccc2)s1)Nc1ccccc1F	3.2µM*	-1%
O=C(CNc1cccc(Cl)c1)c1ccc(Cl)cc1	32µM*	7%
CCN1CCCC1Cn1cnc2c([nH]c3ccc(C)cc32)c1=O (stereo not drawn)	-18%	-8%
COc1ccc(/C=N/N=C2/NC(=O)C(c3ccccc3)(c3ccccc3)S2)cc1	3.2µM*	-2%
COc1cc2ccccc2cc1C(=O)N1CCN(c2nc3c(F)cc(F)cc3s2)CC1	-28%	-21%
CCCCn1c(=O)[nH]c(=O)c2c1nc(COc1ccc(C#N)cc1)n2CCC	-6%	5%
COc1ccc(NC(=O)c2cc3c(=O)n(Cc4ccco4)ccc3nc2C)c(OC)c1	-8%	0%
Cc1ccc(Nc2sc(C(=O)c3ccc(F)cc3)c(N)c2S(=O)(=O)c2ccc(C)cc2)cc1	u	2%
S=C(Nc1ccc(Oc2ccccc2)cc1)NC1CCCCCC1	5%	-5%
O=C(O)[C@@H]1[C@@H](C(=O)NCc2ccncc2)[C@@H]2C=C[C@@H]1O2	5%	0%
CCOC(=O)c1cc2cc3ccccc3cc2[nH]1	25µM*	-6%
COc1ccc(-c2nc3nc(C)cc(Nc4cccc(C(F)(F)F)c4)n3n2)cc1	25µM*	-1%
CCOC(=O)c1ccccc1NC(=O)c1cc2c(=O)oc3ccc(C)cc3c2s1	-2%	6%
COc1ccc2nc3oc(C(=O)Nc4cccc(C(F)(F)F)c4)cc3cc2c1	-6%	1%
COCCn1c(=N)c(C(=O)NCc2ccco2)cc2c(=O)n3ccccc3nc21	u	-5%
COc1ccc(-c2cc(C(=O)Nc3sc4c(c3C#N)CCCC4)c3ccccc3n2)cc1	7.9µM*	-5%
CCOC(=O)/C(C#N)=C/c1c[nH]c2ccccc12	1%	-15%
c1ccc(Nc2ncncc2-c2ccoc2)cc1	10%	9%
Cc1cc(C)c2c(=O)cc(CSc3nnc(-c4ccccc4)n3C)[nH]c2c1	0%	0%
COc1ccc(CNC(=O)c2cnc3sc(N4CCOCC4)nn3c2=O)cc1	1%	8%
CC1CCCCN1S(=O)(=O)c1ccc(C(=O)Nc2ccccc2-c2nc3ccccc3[nH]2)cc1 (stereo not drawn)	u	-5%
CCN1c2ccccc2-c2nc(SCC(=O)Nc3cc(F)ccc3F)ncc2S1(=O)=O	-1%	-10%
COc1ccc(CCNC(=O)CCCn2c(=O)c3ccccc3n(Cc3ccccc3C)c2=O)cc1OC	-14%	-1%
CC(=O)c1ccc(OCC(=O)c2cc(C)n(-c3ccc4c(c3)OCO4)c2C)cc1	-9%	-4%
SMILES	Cruzain noTriton	Cruzain inh Det
COCCN1CCn2c(nc3cc(NC(=O)c4cccs4)ccc32)C1	3%	5%
C[C@H]1[C@H](C)OC(=O)C[C@H](O)C[C@H](O)C[C@H](O)CC[C@H](O)[C@H](O)CC(=O)C[C@H](O)[C@H](C(=O)O)[C@H](O)C[C@H](O[C@@H]2O[C@@H](C)[C@H](O)[C@@H](N)[C@@H]2O)C=CC=CC=CC=CCCC=CC=C[C@@](C)(O)[C@H]1O	13%	0%
CCOc1ccc(C(=O)/C=C/c2cn(CC(O)CN3CCc4ccccc43)c3ccccc23)cc1 (stereo not drawn)	6.3µM*	-3%
Cc1cccc(NC(=O)Cn2c(=O)n(CCc3c[nH]c4ccccc34)c(=O)c3cccnc32)c1	25µM*	-2%
CC(C)c1ccc(C2CC(=O)N3CN(C)CSC3=C2C#N)cc1 (stereo not drawn)	-4%	1%
CCSc1nnc2c(n1)OC=Nc1ccc(Br)cc1-2	-16%	-6%
COc1cccc(/C=C/C(=C2/C(=O)N(c3ccccc3)N=C2C)c2ccccc2)c1OC	-15%	-4%
CN(C)S(=O)(=O)c1cc(NC(=O)COC(=O)Cc2ccccc2)ccc1Cl	-10%	-7%
Cc1c(CNCCCc2ccccc2)c(C(=O)O)c(C)n1Cc1ccc(Cl)cc1	-2%	-3%
Cn1nnnc1Sc1ncnc2scc(-c3ccccc3)c12	16µM*	3%
CCOc1ccc(CNC(=O)CCCn2c(=O)c3cccn3c3ccccc32)cc1	25%	-5%
COc1ccc(CN(Cc2ccco2)c2cnc(S(C)(=O)=O)nc2C(=O)Nc2ccc(C)c(C)c2)cc1	20µM*	-3%
Cc1cccc(C)c1Nc1sc(C(=O)c2ccccc2)c(N)c1C(=O)Nc1ccc(F)cc1	u	-3%
Cc1ccc(/C=C2\SC(=S)N(CC(=O)Nc3ncc(Cc4ccccc4Cl)s3)C2=O)cc1	3.2µM*	-10%
